Drawing on paper PMC4242493, “Sequence specificity incompletely defines the genome-wide occupancy of Myc”, this text covers binding signal for 174 sequences.

The full ranking holds about 33,000 sequences; the median of “normalized occupancy” is about 0.075, and the highest 2% start at about 0.095. The list comes from a sample in which the highest values are over-represented; it also holds similar and randomly drawn sequences.

The assay deals with MaxL homodimer (Homo sapiens, UniProt P61244 1-160). The assay can be described thus: universal protein-binding microarray (PBM); PBS-based mixture, 10 nM His-tagged protein dimer, 2% milk, 200 ng/uL BSA, 50 ng/uL salmon testes DNA, 0.02% TX-100; detection with Alexa 488 anti-His antibody;; high values mean tight binding. Particulars: protein: recombinant; tags: C-terminal His-tag (pET21a); chain copies: 2; dsDNA, one strand shown. The method in brief: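 A His-tagged protein dimer at 10 nM was incubated on Agilent 4 x 44 K arrays of the 'all 10-mer' universal design, then labelled with 10 ng/μL fluorophore-conjugated anti-His antibody and scanned on a GenePix 4400A. A fluorescence intensity was assigned to each 8-mer. Binding occupancy is each such intensity normalised to that of the highest-ranked one.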
Sequence of MaxL homodimer (P61244 whole entry): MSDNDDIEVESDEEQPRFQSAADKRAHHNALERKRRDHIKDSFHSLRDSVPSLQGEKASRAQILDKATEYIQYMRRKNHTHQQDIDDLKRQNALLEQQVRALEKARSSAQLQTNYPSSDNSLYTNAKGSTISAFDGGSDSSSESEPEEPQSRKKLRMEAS
With ACAGCGAG, the binding signal came out at 0.0728 normalized occupancy.
Next, ACAATGTG: 0.0995 normalized occupancy; AGCCACGC: 0.109 normalized occupancy.
As for CTATGGGA, the binding signal came to 0.0764 normalized occupancy.
Next, AACACGCT: 0.0974 normalized occupancy; CATGTACC: 0.0843 normalized occupancy.
Regarding GACGTGTA, the binding signal is 0.0816 normalized occupancy.
Consider GCACGCGC, for which the binding signal came to 0.15 normalized occupancy.
Next, CACATACG: 0.0784 normalized occupancy.
Take CGCATTCA: the binding signal came out at 0.0752 normalized occupancy.
Next, GAATGTGC: 0.0815 normalized occupancy; CACGTCCG: 0.0797 normalized occupancy; ATATGCGC: 0.085 normalized occupancy.
Next, ACATGCGA: 0.0989 normalized occupancy.
Next, ACGTGCTC: 0.108 normalized occupancy; GGACAACA: 0.0742 normalized occupancy; ATATGCGA: 0.0834 normalized occupancy.
As to ATACACGG, the binding signal was determined as 0.0846 normalized occupancy.
Next, AACGCGAA: 0.0761 normalized occupancy; CACGCGCA: 0.135 normalized occupancy.
Next, GCATGTTA: 0.0976 normalized occupancy; CAGCATGA: 0.106 normalized occupancy.
Under CACGAGAC stands 0.1 normalized occupancy.
Turning to CGAATAAA, the binding signal turned out to be 0.0729 normalized occupancy.
Under CCGTTCTC stands 0.0814 normalized occupancy; under ATGTGACG, 0.0922 normalized occupancy; under AGACATGC, 0.102 normalized occupancy.
Under CATGCGAG stands 0.0975 normalized occupancy; under ACAACATA, 0.0833 normalized occupancy.
For the sequence CTGTGATC, the binding signal amounted to 0.0728 normalized occupancy.
Next, CCTCATGC: 0.109 normalized occupancy.
Take ACGCGTTC: the binding signal was found to be 0.0785 normalized occupancy.
Under ACCTGATG stands 0.0825 normalized occupancy; under GACCACGC, 0.129 normalized occupancy; under AGTGATGG, 0.0766 normalized occupancy.
Next, AAATGTGC: 0.0962 normalized occupancy.
Under TACTTATA stands 0.0836 normalized occupancy; under CCATATGA, 0.0926 normalized occupancy; under ACACGTTC, 0.102 normalized occupancy.
CATGCTGA: the binding signal amounted to 0.112 normalized occupancy.
Next, GAGCATAA: 0.0797 normalized occupancy; TCTGTTAA: 0.0739 normalized occupancy; GCACGAGA: 0.098 normalized occupancy.
Under CTACTGTC stands 0.0719 normalized occupancy.
Under CTTCATGC stands 0.0794 normalized occupancy.
Take CTGACTAA: the binding signal came to 0.0729 normalized occupancy.
Next, AACCTCTA: 0.0738 normalized occupancy; AACCCGAG: 0.0727 normalized occupancy; AACATCAC: 0.0837 normalized occupancy.
Under GTCGTGTA stands 0.0822 normalized occupancy; under GATGCTGC, 0.078 normalized occupancy; under AGTTCTAC, 0.0751 normalized occupancy.
Under CATGCTCG stands 0.106 normalized occupancy; under CTGACCTC, 0.0774 normalized occupancy; under AGCATACA, 0.087 normalized occupancy.
Regarding CAAGAGGG, the binding signal is 0.0744 normalized occupancy.
Next, GCAGGTAA: 0.0753 normalized occupancy.
Turning to ATGTGAAA, the binding signal stood at 0.0872 normalized occupancy.
Under GAGCATGC stands 0.113 normalized occupancy.
Next, AGCACATA: 0.0807 normalized occupancy; ACACGTCG: 0.0849 normalized occupancy; TAGACCTA: 0.0731 normalized occupancy.
Under ACGCGTCG stands 0.0769 normalized occupancy.
As for ACGTGAGC, the binding signal stood at 0.107 normalized occupancy.
Next, AACCCCCC: 0.0825 normalized occupancy; CACGTTTA: 0.0986 normalized occupancy.
As for CAACGCGC, the binding signal was 0.0787 normalized occupancy.
Next, CACGGGGC: 0.0863 normalized occupancy; TCCACGCA: 0.0885 normalized occupancy; ATTGGGGC: 0.0771 normalized occupancy.
Next, CGTACACA: 0.0813 normalized occupancy.
Next, AGCATGAA: 0.0874 normalized occupancy; CTGACACC: 0.0794 normalized occupancy.
As to ATCGCATC, the binding signal worked out at 0.0742 normalized occupancy.
Under AATGGTAC stands 0.0764 normalized occupancy; under CCCATGAA, 0.0827 normalized occupancy; under ACGCGAAG, 0.0765 normalized occupancy.
Next, AAGGTGTC: 0.0775 normalized occupancy; ACGTAGGC: 0.0765 normalized occupancy; GCCACAGC: 0.0723 normalized occupancy.
Under AGAGCATG stands 0.0989 normalized occupancy; under CGTCGAAC, 0.0719 normalized occupancy.
Regarding AAAGAGGA, the binding signal was determined as 0.0738 normalized occupancy.
Turning to ACATTTTG, the binding signal came to 0.0837 normalized occupancy.
Next, CGCGTGCC: 0.118 normalized occupancy; ACGCGCGT: 0.0896 normalized occupancy.
In the case of ACACATCC, the binding signal turned out to be 0.0784 normalized occupancy.
Under GTAATAAA stands 0.076 normalized occupancy; under CACATGAA, 0.104 normalized occupancy.
Take ACCATGAT: the binding signal was 0.084 normalized occupancy.
Under CGCCATCC stands 0.077 normalized occupancy.
Next, TCTAGCCA: 0.0723 normalized occupancy.
Under ATCATGCA stands 0.0894 normalized occupancy.
With CGATGTGA, the binding signal was 0.0833 normalized occupancy.
Under GTTCCACA stands 0.0784 normalized occupancy.
Next, CCGCCCTA: 0.0723 normalized occupancy.
ACCCACCA: the binding signal came out at 0.088 normalized occupancy.
Next, CTTCTTTA: 0.075 normalized occupancy.
Under ATACGTAT stands 0.0856 normalized occupancy; under CATGACCA, 0.0957 normalized occupancy.
Turning to AGGCATGC, the binding signal came out at 0.1 normalized occupancy.
Next, AAACCATA: 0.0792 normalized occupancy.
Next, CATAGGGG: 0.085 normalized occupancy; CTTAACCC: 0.0738 normalized occupancy; ACGTGCCG: 0.0929 normalized occupancy.
Under AACTTATT stands 0.0797 normalized occupancy; under CACTTCAG, 0.0728 normalized occupancy; under CATTCGCA, 0.078 normalized occupancy.
For the sequence CCGAGTAG, the binding signal is 0.0732 normalized occupancy.
Under CCAATGCG stands 0.0793 normalized occupancy.
Turning to ACGTGCCA, the binding signal amounted to 0.115 normalized occupancy.
CTTAAGCA: the binding signal worked out at 0.077 normalized occupancy.
Consider AGTGTTAC, for which the binding signal was 0.0737 normalized occupancy.
For AAACTAAC, the binding signal is 0.0741 normalized occupancy.
Under TCATGGCA stands 0.0816 normalized occupancy.
Next, GGCCAACC: 0.0741 normalized occupancy; GCACGCAC: 0.0902 normalized occupancy; CCGAATGA: 0.0745 normalized occupancy.
Regarding ACCTAAGT, the binding signal came to 0.0745 normalized occupancy.
Next, CACGCATG: 0.121 normalized occupancy; AAATGCGA: 0.0758 normalized occupancy; CCTGGCTC: 0.0726 normalized occupancy.
Under CCCTGGAA stands 0.0745 normalized occupancy; under GTCATGCA, 0.0869 normalized occupancy; under CGTGCTTC, 0.0896 normalized occupancy.
Next, AATCATGA: 0.0851 normalized occupancy; AATGCTTA: 0.0806 normalized occupancy; CCACGCTA: 0.0973 normalized occupancy.
In the case of GAGCACGC, the binding signal is 0.094 normalized occupancy.
Next, CACGCCTG: 0.0966 normalized occupancy; AATGCTTC: 0.0816 normalized occupancy.
Next, GACGGCGA: 0.0752 normalized occupancy; ACATGTTC: 0.0965 normalized occupancy; ATAGCATC: 0.0799 normalized occupancy.
Under CTACGTGA stands 0.0799 normalized occupancy; under AGACTGTA, 0.0748 normalized occupancy.
CCACCTGG: the binding signal was 0.105 normalized occupancy.
Next, GAGCATAC: 0.0789 normalized occupancy.
Under AGTACAGG stands 0.0787 normalized occupancy; under ACTAACCT, 0.0752 normalized occupancy; under ATGTGGTC, 0.0985 normalized occupancy.
TATGCTAA: the binding signal is 0.0798 normalized occupancy.
Under CCCCGCAG stands 0.072 normalized occupancy; under CACGCCTC, 0.0974 normalized occupancy; under CACCACGA, 0.082 normalized occupancy.
Under AAACGTCG stands 0.0737 normalized occupancy; under CAAGCATG, 0.105 normalized occupancy; under CCACCTTC, 0.0757 normalized occupancy.
Under ACCGTGTA stands 0.0779 normalized occupancy; under ACATCACC, 0.0798 normalized occupancy.
Regarding TGCTAGCA, the binding signal turned out to be 0.0864 normalized occupancy.
Regarding GCAGCACA, the binding signal was found to be 0.0778 normalized occupancy.
Under ACGCCATG stands 0.102 normalized occupancy; under ACTGCCCC, 0.0751 normalized occupancy; under AGTATGAG, 0.0766 normalized occupancy.
Under GAACGTGA stands 0.0801 normalized occupancy.
Under GACGCATA stands 0.0777 normalized occupancy.
In the case of AATTTTCT, the binding signal was found to be 0.0797 normalized occupancy.
Next, CTCATGAG: 0.0946 normalized occupancy; CATGCCAG: 0.0874 normalized occupancy; CAGGCTGA: 0.0746 normalized occupancy.
For CAATGCTC, the binding signal was found to be 0.0774 normalized occupancy.
ACGCATTG: the binding signal is 0.0891 normalized occupancy.
Under AAATGCTG stands 0.0762 normalized occupancy; under ACCATGGT, 0.0862 normalized occupancy; under CCTCGTTA, 0.0752 normalized occupancy.
For the sequence CGACGTGA, the binding signal was found to be 0.0883 normalized occupancy.
Next, GGCGCACA: 0.0793 normalized occupancy; AGCACGTC: 0.081 normalized occupancy; AGCGCGCG: 0.0841 normalized occupancy.
Under AGCATTCA stands 0.0761 normalized occupancy; under ATGGCATG, 0.0968 normalized occupancy; under GACGTGAA, 0.0766 normalized occupancy.
As to AGGGTTGC, the binding signal is 0.0731 normalized occupancy.
